Reference: PubChem BioAssay (EPA / NIEHS)
The source made the active and inactive calls. Rule for the calls: active = hit-call score of the fitted dose curve at least 0.9, where 1 is the maximum; inactive = score below 0.9.

Tests used:
Conditions in all cases: mRNA level, 48 h; actives raise or lower the signal
[1] = read-out: Insulin Like Growth Factor 1 (IGF1), IGF1 (gene 3479); assay: LTEA_HepaRG_IGF1: Life Technologies and Expression Analysis (LTEA) Assay for Insulin Like Growth Factor 1 (IGF1) using HepaRG (AID 2283506)
How it was run: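 Differentiated human HepaRG cells were dosed for 48 h in serum-free induction medium with 0.5% DMSO, eight half-log concentrations up to 100 uM, in duplicate. IGF1 mRNA was quantified by qRT-PCR normalized to ACTB, GAPDH, POLR2A; bidirectional fitting versus DMSO.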

[2] = read-out: Intercellular Adhesion Molecule 1 (ICAM1), ICAM1 (gene 3383); assay: LTEA_HepaRG_ICAM1: Life Technologies and Expression Analysis (LTEA) Assay for Intercellular Adhesion Molecule 1 (ICAM1) using HepaRG (AID 2283507)
How it was run: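 HepaRG, 48 h exposure, 8-pt half-log series from 100 uM, 0.5% DMSO vehicle, duplicates. Readout: TaqMan qRT-PCR mRNA, housekeeping-normalized (ACTB/GAPDH/POLR2A). Bidirectional curve fit vs DMSO baseline.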

[3] = read-out: Insulin-like growth factor-binding protein 1 (IGFBP1), IGFBP1 (gene 3484); assay: LTEA_HepaRG_IGFBP1: Life Technologies and Expression Analysis (LTEA) Assay for Insulin-like growth factor-binding protein 1 (IGFBP1) using HepaRG (AID 2283508)
How it was run: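 qRT-PCR mRNA read-out (TaqMan, Fluidigm array), normalised to three housekeeping genes; HepaRG cells, 48 h exposure, 8-pt half-log series from 100 uM, 0.5% DMSO vehicle; bidirectional curve fit vs DMSO baseline.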

[4] = read-out: Interleukin 6 (IL6), IL6 (gene 3569); assay: LTEA_HepaRG_IL6: Life Technologies and Expression Analysis (LTEA) Assay for Interleukin 6 (IL6) using HepaRG (AID 2283509)
How it was run: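 HepaRG cells exposed in duplicate for 48 h to eight half-log concentrations, top 100 uM, in 0.5% DMSO serum-free induction medium. mRNA measured by qRT-PCR, normalized to ACTB, GAPDH and POLR2A. Bidirectional fit versus DMSO.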

[5] = read-out: Interleukin 6 Receptor (IL6R), IL6R (gene 3570); assay: LTEA_HepaRG_IL6R: Life Technologies and Expression Analysis (LTEA) Assay for Interleukin 6 Receptor (IL6R) using HepaRG (AID 2283510)
How it was run: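 Differentiated human HepaRG cells, plated 48 h then switched to serum-free induction medium, were dosed in duplicate for 48 h at eight half-log concentrations up to 100 uM in 0.5% DMSO. IL6R mRNA quantified by qRT-PCR, normalized to ACTB/GAPDH/POLR2A; bidirectional fit versus DMSO.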

[6] = read-out: Potassium channel subfamily K member 1 (KCNK1), KCNK1 (gene 3775); assay: LTEA_HepaRG_KCNK1: Life Technologies and Expression Analysis (LTEA) Assay for Potassium channel subfamily K member 1 (KCNK1) using HepaRG (AID 2283511)
How it was run: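 Differentiated HepaRG cells, 48 h exposure in serum-free induction medium with 0.5% DMSO; 8 concentrations, half-log from 100 uM, duplicate. KCNK1 mRNA by qRT-PCR, normalized to ACTB, GAPDH, POLR2A; bidirectional fit vs DMSO.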

[7] = read-out: Keratin 19 (KRT19), KRT19 (gene 3880); assay: LTEA_HepaRG_KRT19: Life Technologies and Expression Analysis (LTEA) Assay for Keratin 19 (KRT19) using HepaRG (AID 2283512)
How it was run: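 HepaRG, 48 h chemical exposure, 8-pt half-log CRC from 100 uM, 0.5% DMSO vehicle, duplicates. Readout: TaqMan qRT-PCR of KRT19 mRNA, housekeeping-normalized (ACTB/GAPDH/POLR2A). Bidirectional fit vs DMSO baseline.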

[8] = read-out: JUN Transcription Factor, JUN (gene 3725); assay: LTEA_HepaRG_JUN: Life Technologies and Expression Analysis (LTEA) Assay for JUN Transcription Factor using HepaRG (AID 2283513)
How it was run: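 Differentiated HepaRG cells were exposed to chemicals for 48 h in serum-free induction medium, 8 concentrations from 100 uM in half-log steps, 0.5% DMSO vehicle, in duplicate. JUN mRNA was quantified by TaqMan qRT-PCR, normalized to ACTB, GAPDH, POLR2A.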

[9] = read-out: Lipase C (LIPC), LIPC (gene 3990); assay: LTEA_HepaRG_LIPC: Life Technologies and Expression Analysis (LTEA) Assay for Lipase C (LIPC) using HepaRG (AID 2283514)
How it was run: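 HepaRG cells, 48 h after plating, treated in duplicate for 48 h in serum-free induction medium over 8 half-log concentrations from 100 uM, 0.5% DMSO. LIPC mRNA by TaqMan qRT-PCR normalized to ACTB/GAPDH/POLR2A; bidirectional fit versus DMSO.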

[10] = read-out: Lipoprotein lipase (LPL), LPL (gene 4023); assay: LTEA_HepaRG_LPL: Life Technologies and Expression Analysis (LTEA) Assay for Lipoprotein lipase (LPL) using HepaRG (AID 2283515)
How it was run: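 Differentiated HepaRG cells, plated 48 h, then exposed 48 h in serum-free induction medium to 8 concentrations (top 100 uM, half-log steps) in 0.5% DMSO, duplicate. LPL mRNA measured by qRT-PCR, normalized to ACTB, GAPDH and POLR2A.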

[11] = read-out: MicroRNA 122 (MIR122), gene 406906; assay: LTEA_HepaRG_MIR122: Life Technologies and Expression Analysis (LTEA) Assay for MicroRNA 122 (MIR122) using HepaRG (AID 2283516); note: the transcript read is the microRNA miR-122
How it was run: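 Differentiated human HepaRG cells were exposed 48 h in serum-free induction medium to eight half-log concentrations (top 100 uM, 0.5% DMSO). Transcript level was measured by TaqMan qRT-PCR, normalized to ACTB, GAPDH and POLR2A, and fitted bidirectionally versus DMSO.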

[12] = read-out: matrix metalloproteinase-10 (MMP10), MMP10 (gene 4319); assay: LTEA_HepaRG_MMP10: Life Technologies and Expression Analysis (LTEA) Assay for matrix metalloproteinase-10 (MMP10) using HepaRG (AID 2283517)
How it was run: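 Differentiated HepaRG cells in serum-free induction medium exposed 48 h in duplicate to 8-point half-log series up to 100 uM in 0.5% DMSO. mRNA quantified by qRT-PCR, normalised to ACTB, GAPDH, POLR2A; bidirectional fit versus DMSO.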

[13] = read-out: matrix metalloproteinase-3 (MMP3), MMP3 (gene 4314); assay: LTEA_HepaRG_MMP3: Life Technologies and Expression Analysis (LTEA) Assay for matrix metalloproteinase-3 (MMP3) using HepaRG (AID 2283519)
How it was run: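 HepaRG cells (~100,000/well) in serum-free induction medium were dosed in duplicate for 48 h with an 8-point half-log series from 100 uM, 0.5% DMSO. MMP3 mRNA was quantified by Fluidigm TaqMan qRT-PCR, normalized to three housekeeping genes.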

[14] = read-out: Paternally Expressed 10 (PEG10), PEG10 (gene 23089); assay: LTEA_HepaRG_PEG10: Life Technologies and Expression Analysis (LTEA) Assay for Paternally Expressed 10 (PEG10) using HepaRG (AID 2283520)
How it was run: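 Differentiated HepaRG cells, plated 48 h then switched to serum-free induction medium, were exposed in duplicate for 48 h to eight half-log concentrations topping at 100 uM in 0.5% DMSO. PEG10 mRNA was quantified by TaqMan qRT-PCR, normalised to ACTB, GAPDH and POLR2A.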

[15] = read-out: Nuclear factor NF-kappa-B p105 subunit (Homo sapiens) (UniProt P19838); assay: LTEA_HepaRG_NFKB1: Life Technologies and Expression Analysis (LTEA) Assay for Nuclear Factor Kappa B Subunit 1 (NFKB1) using HepaRG (AID 2283521);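 note: TaqMan qRT-PCR transcript normalised to ACTB GAPDH and POLR2A housekeeping genes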
How it was run: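 HepaRG, 48 h exposure; 8-pt half-log series from 100 uM in 0.5% DMSO; duplicates. Readout: NFKB1 mRNA by qRT-PCR (Fluidigm arrays), housekeeping-normalized. Gain/loss fit vs DMSO baseline.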

[16] = read-out: Protein phosphatase 2A (PPP2R4), PTPA (gene 5524); assay: LTEA_HepaRG_PPP2R4: Life Technologies and Expression Analysis (LTEA) Assay for Protein phosphatase 2A (PPP2R4) using HepaRG (AID 2283522)
How it was run: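 Differentiated HepaRG cells in serum-free induction medium were exposed in duplicate for 48 h to eight concentrations, top 100 uM with half-log dilutions, in 0.5% DMSO. PPP2R4 mRNA was quantified by TaqMan qRT-PCR, normalized to ACTB, GAPDH and POLR2A.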

[17] = read-out: Phosphatase and tensin (PTEN), PTEN (gene 5728); assay: LTEA_HepaRG_PTEN: Life Technologies and Expression Analysis (LTEA) Assay for Phosphatase and tensin (PTEN) using HepaRG (AID 2283523)
How it was run: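 HepaRG cells, 48 h after plating, exposed in duplicate for 48 h in serum-free induction medium to 8 half-log concentrations up to 100 uM (0.5% DMSO). PTEN mRNA by qRT-PCR, normalized to ACTB, GAPDH, POLR2A; bidirectional fit versus DMSO.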

[18] = read-out: solute carrier (SLC22A1), SLC22A1 (gene 6580); assay: LTEA_HepaRG_SLC22A1: Life Technologies and Expression Analysis (LTEA) Assay for solute carrier (SLC22A1) using HepaRG (AID 2283524)
How it was run: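 Differentiated human HepaRG cells in serum-free induction medium, exposed 48 h in duplicate to 8-point half-log series from 100 µM top in 0.5% DMSO. SLC22A1 mRNA by TaqMan qRT-PCR normalized to ACTB, GAPDH, POLR2A; bidirectional fit versus DMSO.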

[19] = read-out: Pyruvate Dehydrogenase Kinase 4 (PDK4), PDK4 (gene 5166); assay: LTEA_HepaRG_PDK4: Life Technologies and Expression Analysis (LTEA) Assay for Pyruvate Dehydrogenase Kinase 4 (PDK4) using HepaRG (AID 2283525)
How it was run: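 HepaRG cells plated 48 h, then switched to serum-free induction medium and exposed in duplicate for 48 h to 8 half-log concentrations from 100 uM in 0.5% DMSO. PDK4 mRNA measured by qRT-PCR, normalized to ACTB, GAPDH and POLR2A; bidirectional fit versus DMSO.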

MYC, MYC (gene 4609) = assay: LTEA_HepaRG_MYC: Life Technologies and Expression Analysis (LTEA) Assay for MYC using HepaRG (AID 2283518)
How it was run: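 qRT-PCR read-out of MYC transcript (Fluidigm TaqMan, housekeeping-normalized) after 48 h chemical exposure of HepaRG cells; eight concentrations, top 100 uM, half-log steps. Bidirectional curve fitting against 0.5% DMSO vehicle baseline.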

Measured: AC50

Sequence of Nuclear factor NF-kappa-B p105 subunit (Homo sapiens) (P19838 whole entry, looked up): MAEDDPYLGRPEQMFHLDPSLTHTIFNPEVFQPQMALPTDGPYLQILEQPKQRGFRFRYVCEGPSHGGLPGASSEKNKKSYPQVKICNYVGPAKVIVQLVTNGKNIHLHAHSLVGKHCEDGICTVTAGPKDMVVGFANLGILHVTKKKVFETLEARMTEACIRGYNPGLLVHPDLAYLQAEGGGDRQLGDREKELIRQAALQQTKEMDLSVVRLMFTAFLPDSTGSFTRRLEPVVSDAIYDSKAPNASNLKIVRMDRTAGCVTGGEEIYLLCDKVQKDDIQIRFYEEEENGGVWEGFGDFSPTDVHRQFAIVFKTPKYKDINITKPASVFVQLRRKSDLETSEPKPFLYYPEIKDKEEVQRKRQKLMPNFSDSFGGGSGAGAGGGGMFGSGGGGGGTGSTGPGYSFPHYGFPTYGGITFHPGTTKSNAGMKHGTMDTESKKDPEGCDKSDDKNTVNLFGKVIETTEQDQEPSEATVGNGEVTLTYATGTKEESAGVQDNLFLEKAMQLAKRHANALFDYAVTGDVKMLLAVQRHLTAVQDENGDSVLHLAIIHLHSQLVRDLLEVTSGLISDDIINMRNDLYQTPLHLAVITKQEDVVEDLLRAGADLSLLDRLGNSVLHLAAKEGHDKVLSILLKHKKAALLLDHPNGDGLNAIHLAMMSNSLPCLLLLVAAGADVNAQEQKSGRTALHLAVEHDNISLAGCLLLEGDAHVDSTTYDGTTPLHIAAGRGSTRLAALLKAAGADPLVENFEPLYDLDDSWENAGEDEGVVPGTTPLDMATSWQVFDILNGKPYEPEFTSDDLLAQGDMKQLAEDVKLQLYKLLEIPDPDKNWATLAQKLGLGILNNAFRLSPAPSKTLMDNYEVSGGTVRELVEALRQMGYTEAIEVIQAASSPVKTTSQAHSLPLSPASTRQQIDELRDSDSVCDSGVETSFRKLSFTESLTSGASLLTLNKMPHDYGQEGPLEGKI

Brc1ccc(Oc2ccccc2)cc1
not listed: MYC, MYC (gene 4609)
inactive: all other assays above

CC(C)(OOC(C)(C)c1ccccc1)c1ccccc1
not listed: [12]
inactive: all other assays above

CCCSC(=O)N(CCC)CCC
not listed: [16]
inactive: all other assays above

COC(=O)c1ccccc1N
not listed: [16] | MYC, MYC (gene 4609)
inactive: all other assays above

c1ccc2c(c1)oc1ccccc12
not listed: [16] | MYC, MYC (gene 4609)
inactive: all other assays above

CCOC(=O)[C@]1(c2ccccc2)Oc2ccccc2[C@@H]1N
active: [1] 80.2 µM | [3] 91.6 µM | [4] 84.8 µM | [8] 93.6 µM | [9] 77.3 µM | [10] 50 µM | [12] 92.9 µM | [13] 72.8 µM | [14] 62.5 µM | [18] 84.2 µM | [19] 71.2 µM
inactive: [2] | [5] | [6] | [7] | [11] | [15] | [17]

Clc1ccc(C(c2ccc(Cl)cc2)C(Cl)Cl)cc1
active: [18] 78.2 µM
not listed: MYC, MYC (gene 4609)
inactive: all other assays above

Cc1ccc(N)cc1
not listed: [12] | [16]
inactive: all other assays above

C=CCc1ccc2c(c1)OCO2
not listed: [16]
inactive: all other assays above

O=C(Nc1ccccc1)c1ccccc1I
active: [1] 19.1 µM | [3] 34.8 µM | [7] 22.6 µM | [9] 50 µM | [11] 50 µM | MYC, MYC (gene 4609) 41.6 µM | [14] 31.2 µM | [18] 31.1 µM | [19] 9.92 µM
inactive: all other assays above

Cc1cc(N=Nc2ccccc2C)ccc1N
inactive: [2] | [4] | [6] | [8] | [12] | [15]
active: [1] 4.25 µM | [3] 9.92 µM | [5] 2.45 µM | [7] 17.2 µM | [9] 3.22 µM | [10] 4.4 µM | [11] 3.67 µM | MYC, MYC (gene 4609) 5.49 µM | [13] 12.2 µM | [14] 4.04 µM | [16] 2.35 µM | [17] 4.12 µM | [18] 4.83 µM | [19] 2.39 µM

CC(C)(C)OOC(=O)c1ccccc1
not listed: [12] | [16]
inactive: all other assays above

[Cl-].[Cl-].[Hg+2]
active: [7] 29.3 µM
not listed: [16] | MYC, MYC (gene 4609)
inactive: all other assays above

C[C@]12C=CC3=C4CCC(=O)C=C4CC[C@H]3[C@@H]1CC[C@@H]2O
active: [1] 55.6 µM | [4] 9.92 µM | [11] 69.6 µM | [14] 0.805 µM | [18] 41 µM
not listed: [9] | [12] | MYC, MYC (gene 4609)
inactive: all other assays above
